# Screening results (PubChem BioAssay)
# Shown are actives, neighbours in structure and some others; about 1.1% of the full set was active somewhere.
# AmpC inh detg: inhibitors of E. coli AmpC beta-lactamase with detergent. Potency, µM (top dose mostly 114 µM), for the others: top-dose activity change, negative = inhibition, actives largely listed as inhibitors. 370,000 compounds, 0.041% hits. P00811. AmpC hydrolysis of nitrocefin, absorbance 480 nm, 0.01% Triton;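 note: potency is the fitted concentration of half-maximal effect; 0% = no-compound wells and -100% = no-enzyme wells; nearly all actives have a fitted effect of over 25% in size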
# Target sequence (P00811 whole entry, looked up): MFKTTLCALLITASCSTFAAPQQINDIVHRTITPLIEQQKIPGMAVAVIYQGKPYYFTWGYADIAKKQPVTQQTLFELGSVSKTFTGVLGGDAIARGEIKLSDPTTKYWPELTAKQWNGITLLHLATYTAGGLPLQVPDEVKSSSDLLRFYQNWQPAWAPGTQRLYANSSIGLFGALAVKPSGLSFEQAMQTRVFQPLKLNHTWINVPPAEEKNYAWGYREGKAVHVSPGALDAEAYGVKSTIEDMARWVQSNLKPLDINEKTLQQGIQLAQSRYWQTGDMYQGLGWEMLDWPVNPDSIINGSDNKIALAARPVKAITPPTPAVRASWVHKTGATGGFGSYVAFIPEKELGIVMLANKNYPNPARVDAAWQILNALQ
#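 20 mM phosphate pH 7.0 + 0.01% (detergent screen) or 0.0001% Triton X-100; 5.3 nM AmpC reagent; cpd preinc 15 min RT; nitrocefin (800 uM stock) to start; A480 q20 s × 4 min; Activity was normalised to no-enzyme and no-compound control wells.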
# Giardia FBPA inh-1: Giardia lamblia aldolase inhibition. A8B2U2. Potency, µM (top dose mostly 59.6 µM), without a hit: at the top dose activity, negative = inhibition, usual class: inhibitors. AID 2451. 290,000 compounds, 0.71% hits. purified Giardia FBPA; note: potency is the fitted concentration of half-maximal effect; % is set by controls: 0 for no effect and ±100 for the full control effect; nearly all actives have a fitted effect of over 55% in size
# Target sequence (A8B2U2 whole entry, looked up): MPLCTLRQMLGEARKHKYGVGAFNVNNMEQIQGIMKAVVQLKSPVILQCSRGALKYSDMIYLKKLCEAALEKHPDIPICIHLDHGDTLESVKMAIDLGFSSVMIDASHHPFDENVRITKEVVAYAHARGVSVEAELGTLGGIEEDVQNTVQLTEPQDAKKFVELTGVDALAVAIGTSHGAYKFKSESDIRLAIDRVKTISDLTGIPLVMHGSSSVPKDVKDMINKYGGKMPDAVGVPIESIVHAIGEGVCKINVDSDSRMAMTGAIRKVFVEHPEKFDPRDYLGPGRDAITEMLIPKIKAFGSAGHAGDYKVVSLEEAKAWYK
#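 Giardia FBPA (40 nM reagent) was preincubated 10 min at RT with compound (up to 57.5 uM final), then substrate plus GAPDH/TPI/NAD/arsenate coupling system with diaphorase/resazurin was added; resorufin fluorescence (525/598 nm) was read after 20 min.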
# SARS PLpro yeast-1: blocks SARS-CoV papain-like protease in a yeast assay; Potency, µM (top dose mostly 32.9 µM), for the others: at the top dose activity, positive = growth rescue, usual class: activators; AID 485353; 330,000 compounds, 0.19% hits; S. cerevisiae expressing SARS-CoV PLpro, growth rescue; calls by dose curve; note: potency is the fitted concentration of half-maximal effect; 0% is about no effect; nearly all actives have a fitted effect of over 55% in size
# AmpC inh no detg: blocks E. coli AmpC beta-lactamase in detergent-free assay; AID 485341; AmpC nitrocefin hydrolysis, absorbance 480 nm, 0.0001% Triton; 330,000 compounds, 0.52% hits; Potency, µM (doses to about 57.1 µM), for inactives: at the highest dose activity change, negative = inhibition, usual class: inhibitors; P00811;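 note: potency is the fitted concentration of half-maximal effect; plate controls were no compound for no effect and no enzyme for full effect; nearly all actives have a fitted effect of over 20% in size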
#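 20 mM phosphate pH 7.0 + 0.01% (detergent screen) or 0.0001% Triton X-100; 5.3 nM AmpC reagent; cpd preinc 15 min RT; nitrocefin (800 uM stock) to start; A480 q20 s × 4 min; Activity was normalised to no-enzyme and no-compound control wells.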
# Giardia growth: blocks growth of Giardia lamblia trophozoites | shares compounds with Giardia FBPA inh-1 | Giardia lamblia trophozoite growth inhibition | Potency, µM (doses to about 57.5 µM), for the others: at the highest dose activity change, negative = inhibition, actives largely listed as inhibitors | 1,500 compounds, 5% hits;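 note: potency is the fitted concentration of half-maximal effect; trophozoites exposed to compound for 48 h at 37 °C; % is set by controls: 0 for no effect and ±100 for the full control effect; nearly all actives have a fitted effect of over 70% in size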
# Mammal cell tox: toxic to mammalian cells in Giardia aldolase counter-screen; shares compounds with Giardia FBPA inh-1; mammalian cell viability counter-screen, qHTS; Potency, µM (titrated, usually from 57.5 µM), for the others: top-dose viability change, negative = toxicity, actives largely listed as inhibitors; 1,500 compounds, 4% hits; AID 2786;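 note: Chinese hamster ovary cells used as mammalian cytotoxicity surrogate; viability measured as cellular ATP by luminescence; potency is the fitted concentration of half-maximal effect; compound exposure lasted 48 h before reading; % is set by controls: 0 for no effect and ±100 for the full control effect; nearly all actives have a fitted effect of over 60% in size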
# Giardia FBPA inh-2: confirmation of Giardia fructose-bisphosphate aldolase inhibitors; 1,500 compounds, 5% hits; Potency, µM (doses to about 57.5 µM), inactives show top-dose activity change, negative = inhibition, actives largely listed as inhibitors; AID 2787; purified Giardia aldolase enzyme activity, qHTS; shares compounds with Giardia FBPA inh-1; note: potency is the fitted concentration of half-maximal effect; % is set by controls: 0 for no effect and ±100 for the full control effect; nearly all actives have a fitted effect of over 45% in size
# Rabbit aldolase: rabbit FBP aldolase inhibition by Giardia aldolase hits; shares compounds with Giardia FBPA inh-1; Rabbit muscle FBPA enzyme inhibition, selectivity counter-screen; Potency, µM (titrated, usually from 57.5 µM), for inactives: at the highest dose activity, negative = inhibition, usual class: inhibitors; 1,500 compounds, 4% hits; note: potency is the fitted concentration of half-maximal effect; % is set by controls: 0 for no effect and ±100 for the full control effect; nearly all actives have a fitted effect of over 60% in size
# GAPDH counter: GAPDH inhibition flagged for Giardia aldolase hits. shares compounds with Giardia FBPA inh-1. GAPDH coupling enzyme counterscreen, biochemical, qHTS. Potency, µM (titrated, usually from 57.5 µM), without a hit: top-dose activity change, negative = inhibition, hits mostly inhibitors. 1,500 compounds, 6% hits. AID 2795; note: potency is the fitted concentration of half-maximal effect; % is set by controls: 0 for no effect and ±100 for the full control effect; nearly all actives have a fitted effect of over 55% in size
# SARS PLpro yeast-2: Rescues yeast growth by inhibiting SARS-CoV PLpro. shares compounds with SARS PLpro yeast-1. yeast expressing SARS-CoV PLpro, growth phenotype rescue. calls only. 1,000 compounds, 19% hits; call rule not given here
# * hit, by the source's call; i = inactive; ? = inconclusive; . = no result shown; + = active, no number; ! = not confirmed by another sample; [ ] = dose if it differs, or a comment. Unless noted, calls come from the whole dose curve; as a rule, active = well fitted curve in the direction sought with a large enough effect; inconclusive = small, poorly fitted or top-dose-only effect, or another doubt; inactive = no such curve, though single readings can be large; an effect the other way counts as inactive or inconclusive.
SMILES,AmpC inh detg,Giardia FBPA inh-1,SARS PLpro yeast-1,AmpC inh no detg,Giardia growth,Mammal cell tox,Giardia FBPA inh-2,Rabbit aldolase,GAPDH counter,SARS PLpro yeast-2
CCOc1ccccc1Nc1nnc(SCc2nnc(-c3cc(OC)c(OC)c(OC)c3)o2)s1,-13%,-4%,?,96%,.,.,.,.,.,i
CN(C)c1ccc(C(=S)N2CCN(Cc3ccccc3)CC2)cc1,0%,6.3µM*,0%,17%,-2%[38.3 µM],-8%,-25%,?,?,.
COC(=O)c1c(NC(=O)CCC(=O)O)sc2c1CCCCC2,0%,23%,-4%,-10%,.,.,.,.,.,.
O=C(Oc1c(CN2CCOCC2)cc(Cl)c2cccnc12)c1ccccc1F,7%,16µM*,2.5µM*,-5%,7.9µM*,7.9µM*,?,?,-27%,?
C/C(=N/Nc1nc(C)c(C)s1)c1cccc([N+](=O)[O-])c1,?,32µM*,22%,-15%,4%[10.4 µM],-11%,-4%,6%,-11%,.
COC(=O)c1cc(C)nc2c1C(=O)C(=O)C=C2N1CCOCC1,1%,0.25µM*,11%,-15%,25µM*,20µM*,1.3µM*,1.4µM*,1.4µM*,.
Cn1c(SCC(=O)N2c3ccccc3Sc3ccc(Cl)cc32)nnc1-c1ccco1,-10%,2%,-66%,-8%,.,.,.,.,.,.
CC[C@H](C)[C@H](NC(=O)[C@H](C)NC(=O)[C@H](Cc1cnc[nH]1)NC(=O)[C@@H]1CCCN1C(=O)CNC(=O)[C@H](CC(C)C)NC(=O)[C@H](CC(C)C)NC(=O)[C@H](Cc1ccc(O)cc1)NC(=O)CNC(=O)[C@H](C)NC(=O)[C@H](CO)NC(=O)[C@H](CC(N)=O)NC(=O)[C@H](CC(C)C)NC(=O)[C@@H](NC(=O)[C@H](Cc1c[nH]c2ccccc12)NC(=O)CN)[C@@H](C)O)C(=O)N[C@@H](CC(=O)O)C(=O)N[C@@H](CC(N)=O)C(=O)N[C@@H](Cc1cnc[nH]1)C(=O)N[C@@H](CCCNC(=N)N)C(=O)N[C@@H](CO)C(=O)N[C@@H](Cc1ccccc1)C(=O)N[C@@H](CO)C(=O)N[C@@H](CC(=O)O)C(=O)N[C@@H](CCCCN)C(=O)N[C@@H](Cc1cnc[nH]1)C(=O)NCC(=O)N[C@@H](CC(C)C)C(=O)N[C@H](C(N)=O)[C@@H](C)O,.,-1%,.,.,.,.,.,.,.,.
CSCC[C@H](NC(=O)[C@H](CC(C)C)NC(=O)CNC(=O)[C@H](Cc1ccc(O)cc1)NC(=O)[C@H](Cc1ccccc1)NC(=O)[C@H](CCCCN)NC(=O)[C@H](CC(N)=O)NC(=O)[C@@H]1CCCN1C(=O)[C@H](CC(=O)O)NC(=O)[C@H](C)NC(=O)[C@@H]1CCC(=O)N1)C(N)=O,.,1%,.,.,.,.,.,.,.,.
c1ccc(-c2ccccc2OCCCN2CCCC2)cc1,-4%,-18%,-12%,19%,.,.,.,.,.,.
O=C(NC1CC(=O)N(c2cccc(F)c2)C1)c1ccc(S(=O)(=O)N2CCCC2)cc1 (configuration not stated),0%,.,.,.,.,.,.,.,.,.
CCOc1ccc(OCCC(=O)OCC(=O)NC2CCCCC2)cc1,?,-3%,0%,31%,.,.,.,.,.,.
COc1cc(Nc2nc3c(S(=O)(=O)c4ccc(C)c(C)c4)nnn3c3ccsc23)cc(OC)c1,-3%,.,.,.,.,.,.,.,.,.
CCn1c(=O)c2sccc2n2c(CCC(=O)Nc3ccc(C(C)C)cc3)nnc12,1%,.,.,.,.,.,.,.,.,.
Cc1nn(Cc2ccccc2)c(C)c1/C=N/NC(=O)CNc1cccc(C(F)(F)F)c1,-13%,1%,11µM*,62%,.,.,.,.,.,i
COc1ccc2[nH]c(=O)c(CN(C(=O)c3cccc(Cl)c3)c3ccccc3OC)cc2c1,14%,.,.,.,.,.,.,.,.,.
Cc1ccc(-c2nc(CS(=O)(=O)CC(=O)Nc3ccc(Br)cc3F)c(C)o2)cc1,16%,.,.,.,.,.,.,.,.,.
c1cncc(-c2ccc3ncnc(NCc4ccc5c(c4)OCO5)c3c2)c1,?,.,4%,-48%,.,.,.,.,.,i
CN(C)S(=O)(=O)c1cccc(NC(=O)COC(=O)/C=C/c2ccco2)c1,-9%,0%,-12%,-16%,.,.,.,.,.,.
COC(=O)c1c(NC(=O)CCCOc2ccc(C(C)(C)C)cc2)sc2c1C(C(=O)OC)CC2 (configuration not stated),8%,.,.,.,.,.,.,.,.,.
Cc1cccc(CNC(=O)CN2C(=O)CCn3nc(-c4cn(C)c5ccccc45)cc32)c1,-7%,.,.,.,.,.,.,.,.,.
O=C(N/N=C/c1ccc(O)c(O)c1O)/C(=C/c1ccc([N+](=O)[O-])cc1)NC(=O)c1ccccc1,-4%,6.3µM*,2.5µM*,-42%,?,-12%,?,?,?,i
CCC(C)c1ccccc1NC(=O)C(C)N(C)Cc1cccc(OC)c1 (configuration not stated),-1%,20µM*,-2%,163%,?,2%,2%,0%,5%,.
Cc1ccc(OC2=NS(=O)(=O)c3ccccc32)cc1,-5%,3%,?,-17%,.,.,.,.,.,i
CC(C)C[C@H](NC(=O)[C@H](CCCCN)NC(=O)[C@H](CCCNC(=N)N)NC(=O)[C@H](C)NC(=O)[C@H](CO)NC(=O)[C@H](CCCCN)NC(=O)[C@H](CCCNC(=N)N)NC(=O)[C@H](C)NC(=O)CNC(=O)[C@@H](NC(=O)[C@H](Cc1ccccc1)NC(=O)CNC(=O)CNC(=O)[C@@H](N)Cc1ccccc1)[C@@H](C)O)C(=O)N[C@@H](C)C(=O)N[C@@H](CC(N)=O)C(=O)N[C@@H](CCC(N)=O)C(=O)O,.,0%,.,.,.,.,.,.,.,.
SMILES,AmpC inh detg,Giardia FBPA inh-1,SARS PLpro yeast-1,AmpC inh no detg,Giardia growth,Mammal cell tox,Giardia FBPA inh-2,Rabbit aldolase,GAPDH counter,SARS PLpro yeast-2
Cc1cccc(C)c1NC(=O)CC1SC2=NCCN2C1=O (configuration not stated),1%,1%,?,-21%,.,.,.,.,.,i
Cc1cccc(NC(=S)NCC2CCCO2)c1 (configuration not stated),-1%,-2%,?,-12%,.,.,.,.,.,i
COc1cc(C(=O)NCC(=O)N/N=C(/C)c2cccs2)cc(OC)c1OC,-4%,2%,?,6%,.,.,.,.,.,i
CSCC[C@H](N)C(=O)N[C@@H](CCCN=C(N)N)C(=O)N[C@@H](Cc1ccccc1)C(=O)N[C@@H](Cc1ccccc1)C(=O)N[C@H](C(=O)O)C(C)C,.,3%,.,.,.,.,.,.,.,.
CCn1c(CNC(=O)c2ccc(OC)cc2)nnc1SCC(=O)Nc1ccc(F)cc1,-10%,.,.,.,.,.,.,.,.,.
COC(=O)c1ccc2c(=O)n(NC(=O)C(c3ccccc3)c3ccccc3)c(=S)[nH]c2c1,?,2%,?,-49%,.,.,.,.,.,i
NC(=S)NN=C1C2CC3CC(C2)CC1C3,?,18µM*,?,-13%[11.4 µM],11%,6%,-2%,15%,6%,i
CCC1Oc2ccccc2N(CC(=O)NCCN2CCc3ccccc3C2)C1=O (configuration not stated),2%,16µM*,-17%,49%,-22%,18%,6%,9%,1%,.
COc1ccc(/C=C2\CN(Cc3ccccc3)C/C(=C\c3ccc(OC)cc3)C2=O)cc1,-5%,?,20µM*,-14%,.,.,.,.,.,i
Oc1ccc(C(=S)N2CCN(Cc3ccccc3)CC2)cc1,3%,18µM*,0%,-46%,55%,6%,-5%,-16%,6%,.
CC(C)Oc1ccc(Cn2c(-c3ccco3)n[nH]c2=S)cc1,4%,8%,22µM*,-22%,.,.,.,.,.,i
Cc1nn(-c2ccccc2)c(-n2cccc2)c1C(=O)NCCCN1CCN(c2ccccc2F)CC1,5%,.,.,.,.,.,.,.,.,.
Cc1cccc(C)c1NC(=O)CSc1nnc(-c2ccco2)c(-c2ccco2)n1,-1%,7.9µM*,0%,-28%,0%[10.4 µM],15%,?,-23%,?,.
Cc1nc(SCC(=O)c2ccccc2)n[nH]1,-13%,13µM*,7%,-18%,11%,-11%,5%,10%,3%,.
COc1ccc(C)cc1NS(=O)(=O)c1ccc2c(c1)[C@H]1C=CC[C@H]1[C@@H](c1cccc(Cl)c1)N2,4%,.,.,.,.,.,.,.,.,.
